About 7,900 targets were measured; listed, in parts, are those with a hit and a random draw of the rest. About 0.6% of all pairs of compound and target were hits.
Legend:
Assay in all cases: log2 fold change, soluble protein after heating vs DMSO (PISA); higher = thermal stabilisation; K562 cells, 10 uM, 30 min; active = over 0.2 and 3.5 SD of the protein, either way, in both replicates (recomputed)
[1] = compound: C1=CC=C(C=C1)[C@H](COC2=CC3=C(C=C2)NC(=O)N3)NC(=O)C4=CC=CN(C4=O)CC5=CC(=C(C=C5)F)F
Procedure, shortened: (§1)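 Soluble protein was quantified by TMTpro 16plex LC-MS/MS after channel sums were equalised. It was obtained as the supernatant after 21,000xg for 90 min from pooled aliquots of K562 cells (2×10^6 cells/mL, 10 μM compound, 30 min) heated for 3 min across 48°C-58°C and extracted in PBS with 0.5% NP-40 at 4°C. Thermal stability values are relative to control samples and come from duplicates. They are given as log2 fold changes.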

[2] = compound: CC1=C(SC2=C1C(=N[C@H](C3=NN=C(N32)C)CC(=O)N)C4=CC=C(C=C4)Cl)C
Procedure, shortened: as §1

[3] = compound: CC1=C2C(=CC=C1)N=C(N(C2=O)C3=CC=CC=C3C)CN4C=NC5=C(N=CN=C54)N
Procedure, shortened: as §1

[4] = compound: Cc1sc2c(c1C)C(c1ccc(Cl)cc1)=N[C@@H](CC(=O)OC(C)(C)C)c1nnc(C)n1-2
Procedure, shortened: as §1

[5] = compound: c1ccc([C@@H]2C[C@H]2NC2CCNCC2)cc1
Procedure, shortened: as §1

Measured: log2 fold change

RPP14 (UniProt O95059)
inactive: [1] 0.044 | [2] -0.023 | [3] -0.028 | [4] 0.002 | [5] -0.009

SEC31A (UniProt O94979)
inactive: [1] -0.067 | [2] 0.034 | [3] 0.09 | [4] -0.03 | [5] -0.006

SH3GLB2 (UniProt Q9NR46)
inactive: [1] -0.029 | [2] 0.064 | [3] 0.029 | [4] 0.004 | [5] -0.063

RPP25L (UniProt Q8N5L8)
inactive: [1] 0.032 | [2] -0.018 | [3] 0.026 | [4] 0.143 | [5] 0.033

RBM8A (UniProt Q9Y5S9)
inactive: [1] -0.02 | [2] -0.005 | [3] -0.062 | [4] 0.029 | [5] 0.045

RPS25 (UniProt P62851)
inactive: [1] 0.046 | [2] -0.166 | [3] -0.139 | [4] 0.09 | [5] 0.002

RIOK3 (UniProt O14730)
inactive: [1] -0.015 | [2] -0.008 | [3] -0.016 | [4] -0.008 | [5] 0.024

SCAF8 isoform 2 (UniProt Q9UPN6)
inactive: [1] -0.072 | [2] 0.099 | [3] 0.254 | [4] -0.016 | [5] 0.012

SGPL1 (UniProt O95470)
inactive: [1] 0.041 | [2] -0.014 | [3] 0.005 | [4] 0.049 | [5] -0.004

SLC19A1 (UniProt P41440)
UniProt P41440, sequence (P41440 whole entry, looked up): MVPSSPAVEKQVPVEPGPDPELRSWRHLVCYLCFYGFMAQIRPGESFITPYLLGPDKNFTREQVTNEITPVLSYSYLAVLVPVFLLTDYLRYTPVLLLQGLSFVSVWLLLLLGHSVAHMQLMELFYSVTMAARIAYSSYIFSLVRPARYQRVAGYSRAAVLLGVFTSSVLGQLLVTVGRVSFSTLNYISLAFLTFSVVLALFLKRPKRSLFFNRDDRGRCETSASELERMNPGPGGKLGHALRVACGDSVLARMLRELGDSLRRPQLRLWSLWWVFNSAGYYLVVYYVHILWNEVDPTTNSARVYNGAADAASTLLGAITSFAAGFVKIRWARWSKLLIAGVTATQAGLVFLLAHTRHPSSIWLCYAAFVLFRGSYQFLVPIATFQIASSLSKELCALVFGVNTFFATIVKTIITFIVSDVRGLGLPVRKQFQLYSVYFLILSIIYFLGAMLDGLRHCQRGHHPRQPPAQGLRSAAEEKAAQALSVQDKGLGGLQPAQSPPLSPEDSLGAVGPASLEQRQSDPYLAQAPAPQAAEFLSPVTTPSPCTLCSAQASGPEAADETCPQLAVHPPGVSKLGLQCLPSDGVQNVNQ
inactive: [1] -0.025 | [2] 0.065 | [3] 0.045 | [4] -0.013 | [5] 0.017

SCD (UniProt O00767)
inactive: [1] 0.011 | [2] -0.019 | [3] 0.012 | [4] 0.054 | [5] 0.027

RBM27 (UniProt Q9P2N5)
inactive: [1] -0.015 | [2] 0.005 | [3] 0.049 | [4] 0.029 | [5] -0.01

RIPK1 (UniProt Q13546)
inactive: [1] -0.058 | [2] -0.134 | [3] 0.033 | [4] -0.048 | [5] -0.049

RPS5 (UniProt P46782)
inactive: [1] 0.049 | [2] -0.144 | [3] -0.214 | [4] 0.082 | [5] 0.001

RNPEP (UniProt Q9H4A4)
inactive: [1] -0.043 | [2] 0.05 | [3] 0.047 | [4] -0.015 | [5] -0.021

SACM1L (UniProt Q9NTJ5)
inactive: [1] 0 | [2] 0.048 | [3] 0.064 | [4] -0.044 | [5] 0.006

RPS21 (UniProt P63220)
inactive: [1] -0.008 | [2] -0.047 | [3] 0.028 | [4] 0.017 | [5] 0.02

RHOXF2 (UniProt Q9BQY4)
inactive: [1] 0.004 | [2] -0.031 | [3] 0.024 | [4] 0.012 | [5] 0.057

RAP1GDS1 isoform 5 (UniProt P52306)
inactive: [1] -0.093 | [2] -0.01 | [3] 0.119 | [4] -0.001 | [5] -0.009

RPAIN isoform 8 (UniProt Q86UA6)
inactive: [1] 0.026 | [2] 0.057 | [3] 0.046 | [4] -0.038 | [5] 0.006

SLC12A9 (UniProt Q9BXP2)
inactive: [1] 0.013 | [2] -0.002 | [3] 0.014 | [4] -0.035 | [5] 0.028

SLC12A5 (UniProt Q9H2X9)
inactive: [1] 0.102 | [2] 0.099 | [3] 0.066 | [4] -0.064 | [5] 0.055

RSPRY1 (UniProt Q96DX4)
inactive: [1] -0.009 | [2] 0.024 | [3] 0.012 | [4] -0.026 | [5] 0.029

REL (UniProt Q04864)
inactive: [1] 0.058 | [2] 0.048 | [3] 0.046 | [4] 0.037 | [5] 0.065

RAB9A (UniProt P51151)
inactive: [1] 0.024 | [2] 0.088 | [3] 0.065 | [4] -0.04 | [5] 0.001

SETMAR (UniProt Q53H47)
inactive: [1] 0.001 | [2] 0.096 | [3] 0.033 | [4] -0.031 | [5] -0.02

RHOA (UniProt P61586)
inactive: [1] 0.01 | [2] -0.058 | [3] -0.095 | [4] -0.041 | [5] 0.021

RPA3 (UniProt P35244)
inactive: [1] 0.008 | [2] 0.09 | [3] -0.055 | [4] -0.146 | [5] -0.03

SHCBP1 (UniProt Q8NEM2)
UniProt Q8NEM2, sequence (Q8NEM2 whole entry, looked up): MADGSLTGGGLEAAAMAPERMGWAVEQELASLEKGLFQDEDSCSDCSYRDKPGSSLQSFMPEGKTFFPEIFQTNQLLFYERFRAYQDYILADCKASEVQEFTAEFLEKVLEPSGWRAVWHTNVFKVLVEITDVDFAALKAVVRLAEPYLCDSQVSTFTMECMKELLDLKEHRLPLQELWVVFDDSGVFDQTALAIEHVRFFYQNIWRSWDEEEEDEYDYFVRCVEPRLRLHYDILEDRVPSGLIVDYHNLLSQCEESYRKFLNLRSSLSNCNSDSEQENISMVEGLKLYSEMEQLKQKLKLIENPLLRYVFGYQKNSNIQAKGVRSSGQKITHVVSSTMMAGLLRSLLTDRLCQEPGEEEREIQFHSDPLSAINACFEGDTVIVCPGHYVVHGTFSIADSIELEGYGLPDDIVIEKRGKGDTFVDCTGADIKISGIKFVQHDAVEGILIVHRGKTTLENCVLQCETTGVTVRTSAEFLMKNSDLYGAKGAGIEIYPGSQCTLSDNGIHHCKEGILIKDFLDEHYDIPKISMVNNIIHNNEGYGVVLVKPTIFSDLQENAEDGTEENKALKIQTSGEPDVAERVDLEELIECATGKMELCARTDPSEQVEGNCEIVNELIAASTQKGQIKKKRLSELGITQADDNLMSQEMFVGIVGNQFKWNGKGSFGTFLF
inactive: [1] 0.018 | [2] -0.176 | [3] 0.138 | [4] -0.089 | [5] -0.056

RCC1 isoform 2 (UniProt P18754)
inactive: [1] -0.175 | [2] 0.096 | [3] 0.176 | [4] 0.012 | [5] -0.058

RAB8B (UniProt Q92930)
UniProt Q92930, sequence (Q92930 whole entry, looked up): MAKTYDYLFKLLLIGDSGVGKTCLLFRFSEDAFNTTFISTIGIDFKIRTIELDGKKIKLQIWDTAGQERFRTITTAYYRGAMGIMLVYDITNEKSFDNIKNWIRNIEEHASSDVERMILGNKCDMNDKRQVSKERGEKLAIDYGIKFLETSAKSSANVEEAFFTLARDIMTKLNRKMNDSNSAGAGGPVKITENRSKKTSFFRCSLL
inactive: [1] 0.004 | [2] -0.006 | [3] -0.222 | [4] 0.033 | [5] -0.062

RPS3 (UniProt P23396)
inactive: [1] 0.055 | [2] -0.118 | [3] -0.127 | [4] 0.083 | [5] 0.015

SCO2 (UniProt O43819)
UniProt O43819, sequence (O43819 whole entry, looked up): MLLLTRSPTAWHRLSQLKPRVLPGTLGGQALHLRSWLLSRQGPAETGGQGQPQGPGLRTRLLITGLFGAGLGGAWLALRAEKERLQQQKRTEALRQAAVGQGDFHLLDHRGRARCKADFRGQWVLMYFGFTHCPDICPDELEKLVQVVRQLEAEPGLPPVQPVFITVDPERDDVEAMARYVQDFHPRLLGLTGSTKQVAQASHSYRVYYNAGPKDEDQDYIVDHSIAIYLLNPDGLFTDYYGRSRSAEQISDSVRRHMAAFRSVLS
inactive: [1] -0.03 | [2] -0.108 | [3] -0.041 | [4] -0.098 | [5] 0.023

RPS6KA2 isoform 2 (UniProt Q15349)
inactive: [1] -0.016 | [2] 0.045 | [3] 0.087 | [4] -0.015 | [5] -0.02

SEPTIN5 (UniProt G3XAH0)
inactive: [1] 0.002 | [2] -0.014 | [3] 0.061 | [4] -0.043 | [5] -0.031

RAC3 (UniProt P60763)
inactive: [1] -0.006 | [2] 0.028 | [3] 0.029 | [4] -0.025 | [5] -0.147

RAB3D (UniProt O95716)
UniProt O95716, sequence (O95716 whole entry, looked up): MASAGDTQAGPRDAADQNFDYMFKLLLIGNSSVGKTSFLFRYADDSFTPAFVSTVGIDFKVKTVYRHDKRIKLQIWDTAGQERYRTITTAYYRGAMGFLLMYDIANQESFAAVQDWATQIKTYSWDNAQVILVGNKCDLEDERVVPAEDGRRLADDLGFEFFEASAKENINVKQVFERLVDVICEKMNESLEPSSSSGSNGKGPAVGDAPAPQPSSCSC
inactive: [1] 0.023 | [2] -0.105 | [3] 0.007 | [4] -0.082 | [5] 0.201

RPS3A (UniProt P61247)
inactive: [1] 0.053 | [2] -0.162 | [3] -0.139 | [4] 0.099 | [5] 0

RSF1 (UniProt Q96T23)
UniProt Q96T23, sequence (Q96T23 whole entry, looked up): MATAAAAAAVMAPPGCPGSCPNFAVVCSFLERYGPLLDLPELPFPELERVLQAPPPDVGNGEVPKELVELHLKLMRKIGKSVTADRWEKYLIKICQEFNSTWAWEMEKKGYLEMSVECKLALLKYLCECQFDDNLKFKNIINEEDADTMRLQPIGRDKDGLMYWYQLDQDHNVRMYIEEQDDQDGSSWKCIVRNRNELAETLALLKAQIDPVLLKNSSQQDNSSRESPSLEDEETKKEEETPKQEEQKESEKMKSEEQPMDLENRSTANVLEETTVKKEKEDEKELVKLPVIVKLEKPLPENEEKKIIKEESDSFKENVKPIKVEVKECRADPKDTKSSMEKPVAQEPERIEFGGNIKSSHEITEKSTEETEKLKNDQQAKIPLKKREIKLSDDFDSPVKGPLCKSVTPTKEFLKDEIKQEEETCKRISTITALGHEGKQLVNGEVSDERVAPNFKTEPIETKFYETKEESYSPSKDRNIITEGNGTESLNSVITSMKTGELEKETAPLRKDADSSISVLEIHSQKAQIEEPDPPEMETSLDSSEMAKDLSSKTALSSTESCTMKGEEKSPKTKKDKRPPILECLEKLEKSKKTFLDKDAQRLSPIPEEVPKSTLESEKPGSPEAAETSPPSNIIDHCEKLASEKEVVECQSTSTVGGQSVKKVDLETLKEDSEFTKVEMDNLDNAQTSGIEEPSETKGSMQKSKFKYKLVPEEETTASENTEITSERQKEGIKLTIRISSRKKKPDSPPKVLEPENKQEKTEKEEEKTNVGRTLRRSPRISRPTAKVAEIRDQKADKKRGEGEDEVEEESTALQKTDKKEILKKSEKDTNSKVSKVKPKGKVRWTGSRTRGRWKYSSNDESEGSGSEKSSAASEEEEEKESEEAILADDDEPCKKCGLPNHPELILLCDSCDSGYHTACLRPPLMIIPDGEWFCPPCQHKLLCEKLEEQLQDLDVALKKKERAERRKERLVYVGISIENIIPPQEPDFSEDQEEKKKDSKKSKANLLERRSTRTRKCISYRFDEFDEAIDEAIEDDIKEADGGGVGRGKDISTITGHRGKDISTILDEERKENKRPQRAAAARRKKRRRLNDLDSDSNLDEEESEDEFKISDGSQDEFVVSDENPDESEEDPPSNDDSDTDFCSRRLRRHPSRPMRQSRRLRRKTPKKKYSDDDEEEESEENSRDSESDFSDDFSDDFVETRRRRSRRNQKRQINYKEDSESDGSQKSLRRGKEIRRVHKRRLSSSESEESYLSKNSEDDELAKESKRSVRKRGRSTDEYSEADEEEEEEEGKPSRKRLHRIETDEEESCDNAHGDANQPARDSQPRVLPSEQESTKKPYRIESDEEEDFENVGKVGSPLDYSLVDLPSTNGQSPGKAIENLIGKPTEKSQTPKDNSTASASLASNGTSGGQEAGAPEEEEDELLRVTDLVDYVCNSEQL
inactive: [1] -0.102 | [2] 0.091 | [3] 0.096 | [4] -0.061 | [5] -0.018

RB1 (UniProt P06400)
inactive: [1] -0.038 | [2] 0.064 | [3] 0.048 | [4] 0.011 | [5] 0

RAB5IF isoform 5 (UniProt Q9BUV8)
inactive: [1] 0.003 | [2] 0.101 | [3] 0.024 | [4] -0.08 | [5] 0.028

REEP4 (UniProt Q9H6H4)
inactive: [1] -0.004 | [2] -0.034 | [3] -0.023 | [4] 0.081 | [5] 0.003

SDHAF2 (UniProt Q9NX18)
inactive: [1] -0.02 | [2] 0.078 | [3] -0.013 | [4] -0.097 | [5] -0.096

SERINC1 (UniProt Q9NRX5)
UniProt Q9NRX5, sequence (Q9NRX5 whole entry, looked up): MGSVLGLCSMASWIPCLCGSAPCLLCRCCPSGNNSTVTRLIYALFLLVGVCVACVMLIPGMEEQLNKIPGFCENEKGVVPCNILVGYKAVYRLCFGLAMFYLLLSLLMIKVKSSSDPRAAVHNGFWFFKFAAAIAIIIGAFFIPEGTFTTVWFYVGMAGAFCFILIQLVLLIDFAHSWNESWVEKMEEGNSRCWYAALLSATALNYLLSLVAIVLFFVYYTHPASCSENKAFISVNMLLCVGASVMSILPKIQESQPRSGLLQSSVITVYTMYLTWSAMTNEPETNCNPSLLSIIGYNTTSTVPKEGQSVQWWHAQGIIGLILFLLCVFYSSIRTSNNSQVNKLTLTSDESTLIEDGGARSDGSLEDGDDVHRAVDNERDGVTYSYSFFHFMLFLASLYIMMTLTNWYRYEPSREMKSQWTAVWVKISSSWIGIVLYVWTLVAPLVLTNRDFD
inactive: [1] 0.021 | [3] 0.027 | [4] -0.08

SAP30 (UniProt O75446)
inactive: [2] -0.006 | [3] -0.002 | [5] -0.032

RPS19 (UniProt M0R2L9)
inactive: [4] 0.183

SDC3 (UniProt O75056)
inactive: [2] -0.012 | [3] 0.071 | [4] -0.044 | [5] 0.052

RMDN2 isoform 2 (UniProt Q96LZ7)
inactive: [3] 0.164

RNF26 (UniProt Q9BY78)
inactive: [1] 0.005 | [3] -0.104

SESN2 (UniProt P58004)
inactive: [1] -0.03 | [2] -0.031 | [3] 0.067 | [4] 0.066 | [5] -0.028

SDHAF4 (UniProt Q5VUM1)
inactive: [1] 0.053 | [2] 0.16 | [4] -0.025 | [5] 0.073

RBM6 (UniProt P78332)
UniProt P78332, sequence (P78332 whole entry, looked up): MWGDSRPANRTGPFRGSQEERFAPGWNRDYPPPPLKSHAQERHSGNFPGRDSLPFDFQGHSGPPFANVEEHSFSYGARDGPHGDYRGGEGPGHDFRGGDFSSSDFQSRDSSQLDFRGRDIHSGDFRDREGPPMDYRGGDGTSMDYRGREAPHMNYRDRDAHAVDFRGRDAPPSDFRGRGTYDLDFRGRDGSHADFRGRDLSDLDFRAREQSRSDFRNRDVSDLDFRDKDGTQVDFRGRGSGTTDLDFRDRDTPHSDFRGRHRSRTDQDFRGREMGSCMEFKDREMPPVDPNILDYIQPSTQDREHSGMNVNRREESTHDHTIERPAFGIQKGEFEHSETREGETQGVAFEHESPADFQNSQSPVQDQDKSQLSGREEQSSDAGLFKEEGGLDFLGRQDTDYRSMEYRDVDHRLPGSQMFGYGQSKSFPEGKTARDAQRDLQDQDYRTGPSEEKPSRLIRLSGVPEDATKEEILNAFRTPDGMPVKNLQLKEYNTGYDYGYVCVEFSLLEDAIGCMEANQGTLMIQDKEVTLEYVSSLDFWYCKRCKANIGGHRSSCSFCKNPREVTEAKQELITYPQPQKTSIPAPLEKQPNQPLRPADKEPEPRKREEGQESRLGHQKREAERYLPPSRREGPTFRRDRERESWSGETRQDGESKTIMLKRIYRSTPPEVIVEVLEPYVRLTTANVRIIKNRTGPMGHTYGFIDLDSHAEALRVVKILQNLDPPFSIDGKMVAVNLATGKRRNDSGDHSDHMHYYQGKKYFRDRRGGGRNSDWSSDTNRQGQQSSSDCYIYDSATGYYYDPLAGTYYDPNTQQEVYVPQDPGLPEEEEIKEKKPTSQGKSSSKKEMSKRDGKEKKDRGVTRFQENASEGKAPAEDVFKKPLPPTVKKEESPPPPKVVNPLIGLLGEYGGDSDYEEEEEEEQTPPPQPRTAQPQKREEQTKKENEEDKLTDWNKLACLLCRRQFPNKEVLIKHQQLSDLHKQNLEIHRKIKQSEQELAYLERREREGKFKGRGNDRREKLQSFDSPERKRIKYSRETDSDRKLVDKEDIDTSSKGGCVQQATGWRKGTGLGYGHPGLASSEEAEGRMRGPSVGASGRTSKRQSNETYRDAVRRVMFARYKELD
inactive: [2] -0.075 | [4] 0.012 | [5] 0.076

RPS27A (UniProt P62979)
inactive: [1] 0.076 | [2] -0.111 | [3] -0.281 | [4] 0.108 | [5] -0.025

RRP9 (UniProt O43818)
inactive: [1] 0.036 | [2] -0.136 | [3] 0.02 | [4] 0.015 | [5] 0.1

RUFY3 isoform 3 (UniProt Q7L099)
inactive: [2] -0.004 | [3] 0.061 | [4] 0.016 | [5] 0.029

RABGAP1L isoform 5 (UniProt Q5R372)
inactive: [1] 0.027 | [2] 0.027 | [4] 0.113 | [5] 0.066

Source: the supplement of paper PMC10849652
